Assay results reported in PubChem BioAssay AID1159580 (chemical genetic matrix, 2015).
Screen size: about 5,500 compounds; about 2,000 (36%) were called active. Not shown: some 18% with an inconclusive outcome. The list shows a part of the results. Values without a mark were called inactive. Rule as the data show it: active = normalized growth mostly below about 0.91 (no sharp cut-off); inconclusive = no clear call, values can overlap the other calls; inactive = mostly above about 0.92.

Assay: chemical genetic growth profiling, strain panel (AID 1159580);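 also: tested at 20 µM; growth read once vehicle control cultures reached saturation at 30 °C; 1 = growth at the plate median or of vehicle wells; lower values mean less growth of the strain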
Details: growth OD

C#CCCCCCCCCCCCC(O)CC(O)COC(C)=O (stereo unspecified)
normalized growth (S. cerevisiae deletion strains, locus YKL009W, strain mrt4, stronger effect = lower value): 0.8 (active)
normalized growth (S. cerevisiae deletion strains, locus YKL068W, stronger effect = lower value): 0.985
normalized growth (S. cerevisiae deletion strains, locus YKL085W, strain MDH1 (second series), stronger effect = lower value): 0.964
normalized growth (S. cerevisiae deletion strains, locus YKL085W, strain MDH1, stronger effect = lower value): 0.964
normalized growth (S. cerevisiae deletion strains, locus YKL160W, strain elf1, stronger effect = lower value): 0.864 (active)
normalized growth (S. cerevisiae deletion strains, locus YKL190W, strain CNB1, stronger effect = lower value): 0.986
normalized growth (S. cerevisiae deletion strains, locus YKR001C, strain vps1, stronger effect = lower value): 0.871 (active)
normalized growth (S. cerevisiae deletion strains, locus YKR026C, strain gcn3, stronger effect = lower value): 0.843 (active)
normalized growth (S. cerevisiae deletion strains, locus YKR091W, strain srl3, stronger effect = lower value): 0.996
normalized growth (S. cerevisiae deletion strains, locus YLL001W, strain dnm1, stronger effect = lower value): 0.913
normalized growth (S. cerevisiae deletion strains, locus YLL026W, stronger effect = lower value): 0.344 (active)
normalized growth (S. cerevisiae deletion strains, locus YLL041C, strain sdh2, stronger effect = lower value): 0.542 (active)
normalized growth (S. cerevisiae deletion strains, locus YLR027C, strain aat2, stronger effect = lower value): 0.478 (active)
normalized growth (S. cerevisiae deletion strains, locus YLR039C, strain RIC1, stronger effect = lower value): 0.976
normalized growth (S. cerevisiae deletion strains, locus YLR058C, strain SHM2, stronger effect = lower value): 0.965
normalized growth (S. cerevisiae deletion strains, locus YLR102C, strain apc9, stronger effect = lower value): 0.968
normalized growth (S. cerevisiae deletion strains, locus YLR113W, strain HOG1, stronger effect = lower value): 0.94
normalized growth (S. cerevisiae deletion strains, locus YLR221C, strain rsa3, stronger effect = lower value): 0.305 (active)
normalized growth (S. cerevisiae deletion strains, locus YLR258W, strain gsy2, stronger effect = lower value): 0.493 (active)
normalized growth (S. cerevisiae deletion strains, locus YLR262C, strain YPT6 (second series), stronger effect = lower value): 0.726 (active)
normalized growth (S. cerevisiae deletion strains, locus YLR262C, strain YPT6, stronger effect = lower value): 0.962
normalized growth (S. cerevisiae deletion strains, locus YLR268W, strain sec22, stronger effect = lower value): 0.927
normalized growth (S. cerevisiae deletion strains, locus YLR320W, strain mms22, stronger effect = lower value): 0.647 (active)
normalized growth (S. cerevisiae deletion strains, locus YLR330W, strain CHS5, stronger effect = lower value): 0.981
normalized growth (S. cerevisiae deletion strains, locus YLR342W, strain FKS1 (second series), stronger effect = lower value): 0.856
normalized growth (S. cerevisiae deletion strains, locus YLR342W, strain FKS1, stronger effect = lower value): 0.647 (active)
normalized growth (S. cerevisiae deletion strains, locus YLR357W, strain rsc2, stronger effect = lower value): 0.958
normalized growth (S. cerevisiae deletion strains, locus YLR370C, strain arc18, stronger effect = lower value): 0.994
normalized growth (S. cerevisiae deletion strains, locus YLR371W, strain rom2, stronger effect = lower value): 0.958
normalized growth (S. cerevisiae deletion strains, locus YLR384C, strain iki3, stronger effect = lower value): 0.967
normalized growth (S. cerevisiae deletion strains, locus YLR418C, strain cdc73, stronger effect = lower value): 0.861
normalized growth (S. cerevisiae deletion strains, locus YML016C, strain PPZ1, stronger effect = lower value): 0.978
normalized growth (S. cerevisiae deletion strains, locus YML032C, strain rad52, stronger effect = lower value): 0.868 (active)
normalized growth (S. cerevisiae deletion strains, locus YML120C, strain ndi1, stronger effect = lower value): 0.171 (active)
normalized growth (S. cerevisiae deletion strains, locus YML124C, strain tub3, stronger effect = lower value): 0.972
normalized growth (S. cerevisiae deletion strains, locus YMR058W, strain fet3, stronger effect = lower value): 0.749 (active)
normalized growth (S. cerevisiae deletion strains, locus YMR078C, strain ctf18, stronger effect = lower value): 0.954
normalized growth (S. cerevisiae deletion strains, locus YMR125W, strain sto1, stronger effect = lower value): 0.908
normalized growth (S. cerevisiae deletion strains, locus YMR129W, stronger effect = lower value): 0.316 (active)
normalized growth (S. cerevisiae deletion strains, locus YMR205C, strain PFK2, stronger effect = lower value): 0.507 (active)
normalized growth (S. cerevisiae deletion strains, locus YMR223W, strain ubp8, stronger effect = lower value): 0.889 (active)
normalized growth (S. cerevisiae deletion strains, locus YMR231W, strain pep5, stronger effect = lower value): 1.01
normalized growth (S. cerevisiae deletion strains, locus YMR263W, strain SAP30, stronger effect = lower value): 0.966
normalized growth (S. cerevisiae deletion strains, locus YMR307W, strain GAS1, stronger effect = lower value): 0.885
normalized growth (S. cerevisiae deletion strains, locus YNL067W, strain RPL9B, stronger effect = lower value): 0.928
normalized growth (S. cerevisiae deletion strains, locus YNL071W, strain lat1, stronger effect = lower value): 0.208 (active)
normalized growth (S. cerevisiae deletion strains, locus YNL128W, strain TEP1, stronger effect = lower value): 0.961
normalized growth (S. cerevisiae deletion strains, locus YNL153C, strain GIM3, stronger effect = lower value): 0.994
normalized growth (S. cerevisiae deletion strains, locus YNL183C, strain NPR1, stronger effect = lower value): 0.954
normalized growth (S. cerevisiae deletion strains, locus YNL209W, strain ssb2, stronger effect = lower value): 0.886 (active)
normalized growth (S. cerevisiae deletion strains, locus YNL233W, strain BNI4, stronger effect = lower value): 0.906
normalized growth (S. cerevisiae deletion strains, locus YNL248C, strain rpa49, stronger effect = lower value): 0.84 (active)
normalized growth (S. cerevisiae deletion strains, locus YNL250W, strain rad50, stronger effect = lower value): 0.946
normalized growth (S. cerevisiae deletion strains, locus YNL271C, strain bni1, stronger effect = lower value): 0.942
normalized growth (S. cerevisiae deletion strains, locus YNL298W, strain CLA4, stronger effect = lower value): 0.786 (active)
normalized growth (S. cerevisiae deletion strains, locus YNL307C, strain MCK1, stronger effect = lower value): 0.744 (active)
normalized growth (S. cerevisiae deletion strains, locus YNL322C, strain KRE1 (second series), stronger effect = lower value): 0.633 (active)
normalized growth (S. cerevisiae deletion strains, locus YNL322C, strain KRE1, stronger effect = lower value): 0.98
normalized growth (S. cerevisiae deletion strains, locus YNR049C, strain mso1, stronger effect = lower value): 1.01
normalized growth (S. cerevisiae deletion strains, locus YNR052C, strain pop2, stronger effect = lower value): 0.896 (active)
normalized growth (S. cerevisiae deletion strains, locus YOL006C, strain TOP1, stronger effect = lower value): 0.85
normalized growth (S. cerevisiae deletion strains, locus YOL012C, strain htz1): 1.07
normalized growth (S. cerevisiae deletion strains, locus YOL147C, strain pex11, stronger effect = lower value): 0.953
normalized growth (S. cerevisiae deletion strains, locus YOR001W, strain rrp6, stronger effect = lower value): 0.397 (active)
normalized growth (S. cerevisiae deletion strains, locus YOR061W, strain CKA2, stronger effect = lower value): 0.893
normalized growth (S. cerevisiae deletion strains, locus YOR069W, strain VPS5, stronger effect = lower value): 0.992
normalized growth (S. cerevisiae deletion strains, locus YOR070C, strain gyp1, stronger effect = lower value): 0.878 (active)
normalized growth (S. cerevisiae deletion strains, locus YOR080W, strain dia2, stronger effect = lower value): 0.952
normalized growth (S. cerevisiae deletion strains, locus YOR083W, strain WHI5, stronger effect = lower value): 0.866 (active)
normalized growth (S. cerevisiae deletion strains, locus YOR106W, strain vam3, stronger effect = lower value): 0.442 (active)
normalized growth (S. cerevisiae deletion strains, locus YOR136W, strain idh2, stronger effect = lower value): 0.934
normalized growth (S. cerevisiae deletion strains, locus YOR144C, strain elg1, stronger effect = lower value): 0.973
normalized growth (S. cerevisiae deletion strains, locus YOR184W, strain ser1, stronger effect = lower value): 0.774 (active)
normalized growth (S. cerevisiae deletion strains, locus YOR231W, strain MKK1, stronger effect = lower value): 1.01
normalized growth (S. cerevisiae deletion strains, locus YOR265W, strain rbl2, stronger effect = lower value): 0.926 (active)
normalized growth (S. cerevisiae deletion strains, locus YOR270C, strain vph1, stronger effect = lower value): 0.506 (active)
normalized growth (S. cerevisiae deletion strains, locus YOR290C, strain snf2, stronger effect = lower value): 0.899
normalized growth (S. cerevisiae deletion strains, locus YOR316C, strain cot1, stronger effect = lower value): 0.969
normalized growth (S. cerevisiae deletion strains, locus YPL051W, strain arl3, stronger effect = lower value): 0.831 (active)
normalized growth (S. cerevisiae deletion strains, locus YPL055C, strain LGE1, stronger effect = lower value): 0.904
normalized growth (S. cerevisiae deletion strains, locus YPL078C, strain atp4, stronger effect = lower value): 0.829 (active)
normalized growth (S. cerevisiae deletion strains, locus YPL106C, strain sse1, stronger effect = lower value): 0.58 (active)
normalized growth (S. cerevisiae deletion strains, locus YPL240C, strain hsp82, stronger effect = lower value): 0.342 (active)
normalized growth (S. cerevisiae deletion strains, locus YPL241C, strain CIN2, stronger effect = lower value): 0.983
normalized growth (S. cerevisiae deletion strains, locus YPL256C, strain CLN2, stronger effect = lower value): 0.981
normalized growth (S. cerevisiae deletion strains, locus YPR119W, strain clb2, stronger effect = lower value): 0.97
normalized growth (S. cerevisiae deletion strains, locus YPR141C, strain kar3, stronger effect = lower value): 0.979
normalized growth (S. cerevisiae deletion strains, locus YPR163C, strain tif3, stronger effect = lower value): 0.961
normalized growth (S. cerevisiae deletion strains, locus YPR167C, strain met16, stronger effect = lower value): 0.969
normalized growth (S. cerevisiae deletion strains, strain wtn01, stronger effect = lower value): 0.928
normalized growth (S. cerevisiae strains, strain wild type, stronger effect = lower value): 0.97
